Results published in PubChem BioAssay AID1159580 (chemical genetic matrix, 2015).
“And” between values parts separate entries of the source, which are not always exact repeats. Equal entries are not always repeated. The campaign covered roughly 5,500 compounds. About 2,000 (36%) were called active. About 18% were inconclusive and are not listed. Cut-off read from the data, not from the text of the source: active = normalized growth mostly below about 0.91 (no sharp cut-off); inconclusive = no clear call, values can overlap the other calls; inactive = mostly above about 0.92. Some of the results follow.

Assay: chemical genetic growth profiling, strain panel (AID 1159580);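 note: tested at 20 µM; growth read once vehicle control cultures reached saturation at 30 °C; 1 = growth at the plate median or of vehicle wells; lower values mean less growth of the strain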
Conditions: S. cerevisiae deletion strains, growth OD

Measured: normalized growth

CNC(=O)CSP(=S)(OC)OC
inactive: locus YAL013W, strain DEP1, stronger effect = lower value 1.02 | locus YAL021C, strain ccr4, stronger effect = lower value 1.01 | locus YAL026C, strain drs2, stronger effect = lower value 1.01 | locus YAL030W, strain snc1, stronger effect = lower value 1.01 | locus YBL061C, strain skt5, stronger effect = lower value 1.03 | locus YBR009C, strain hhf1, stronger effect = lower value 0.999 | locus YBR021W, strain FUR4, stronger effect = lower value 0.994 | locus YBR023C, strain chs3, stronger effect = lower value 1.03 | locus YBR171W, strain sec66, stronger effect = lower value 1.03 | locus YBR229C, strain ROT2, stronger effect = lower value 1.01 | locus YBR231C, strain swc5, stronger effect = lower value 1.01 | locus YBR279W, strain paf1, stronger effect = lower value 1.01 | locus YCL011C, strain gbp2, stronger effect = lower value 1.02 | locus YCL016C, strain dcc1, stronger effect = lower value 1.02 | locus YCL029C, strain bik1, stronger effect = lower value 1.01 | locus YCL061C, strain MRC1, stronger effect = lower value 1.01 | locus YCL069W, strain vba3, stronger effect = lower value 1.02 | locus YCR088W, strain abp1, stronger effect = lower value 1.01 | locus YDL005C, strain med2, stronger effect = lower value 1.03 | locus YDL035C, strain GPR1, stronger effect = lower value 1.02 | locus YDL040C, strain nat1, stronger effect = lower value 1.02 | locus YDL074C, strain BRE1, stronger effect = lower value 0.971 | locus YDL101C, strain DUN1, stronger effect = lower value 1 | locus YDL134C, strain PPH21, stronger effect = lower value 1 | locus YDL185W, strain tfp1, stronger effect = lower value 1.03 | locus YDL192W, strain arf1, stronger effect = lower value 1.02 | locus YDR001C, strain nth1, stronger effect = lower value 1.01 | locus YDR069C, strain doa4, stronger effect = lower value 1.02 | locus YDR101C, strain arx1, stronger effect = lower value 1.02 | locus YDR137W, strain rgp1, stronger effect = lower value 1.03 | locus YDR150W, strain NUM1, stronger effect = lower value 1.01 | locus YDR159W, strain sac3, stronger effect = lower value 1.02 | locus YDR162C, strain NBP2, stronger effect = lower value 1.01 | locus YDR195W, strain ref2 0.99 | locus YDR297W, strain sur2, stronger effect = lower value 1.01 | locus YDR318W, strain mcm21, stronger effect = lower value 1.02 | locus YDR334W, strain swr1, stronger effect = lower value 1.02 | locus YDR335W, strain msn5, stronger effect = lower value 1.01 | locus YDR388W, stronger effect = lower value 1.02 | locus YDR392W, strain spt3, stronger effect = lower value 1.01 | locus YDR502C, strain sam2, stronger effect = lower value 1.02 | locus YEL003W, strain gim4, stronger effect = lower value 1.01 | locus YEL037C, strain rad23, stronger effect = lower value 1.02 | locus YEL061C, strain CIN8 (second series), stronger effect = lower value 1.01 | locus YEL061C, strain CIN8, stronger effect = lower value 1.01 | locus YER015W, strain faa2, stronger effect = lower value 1.02 | locus YER016W, strain bim1, stronger effect = lower value 1.02 | locus YER110C, stronger effect = lower value 1.02 | locus YER111C, strain swi4, stronger effect = lower value 1.01 | locus YER155C, strain BEM2 (second series), stronger effect = lower value 1.02 | locus YER155C, strain BEM2, stronger effect = lower value 1.01 | locus YER167W, strain BCK2, stronger effect = lower value 1.01 | locus YFR010W, strain ubp6, stronger effect = lower value 1.01 | locus YGL078C, strain dbp3, stronger effect = lower value 1.02 | locus YGL086W, strain mad1, stronger effect = lower value 1.01 | locus YGL167C, strain pmr1, stronger effect = lower value 1.02 | locus YGL173C, strain kem1, stronger effect = lower value 1.02 | locus YGL227W, strain vid30, stronger effect = lower value 1.01 | locus YGL240W, strain doc1, stronger effect = lower value 1 | locus YGL248W, strain PDE1, stronger effect = lower value 1 | locus YGL253W, strain hxk2, stronger effect = lower value 1.03 | locus YGR078C, strain PAC10, stronger effect = lower value 1.02 | locus YGR135W, strain pre9, stronger effect = lower value 1.01 | locus YGR229C, strain SMI1, stronger effect = lower value 1.03 | locus YGR252W, strain gcn5, stronger effect = lower value 0.995 | locus YHR013C, strain ard1, stronger effect = lower value 1.01 | locus YHR027C, strain rpn1, stronger effect = lower value 1.02 | locus YHR030C, strain SLT2, stronger effect = lower value 1.03 and 1.08 | locus YHR079C, strain IRE1 (second series), stronger effect = lower value 1.02 | locus YHR079C, strain IRE1, stronger effect = lower value 1.04 | locus YHR094C, strain hxt1, stronger effect = lower value 1.02 | locus YHR129C, strain ARP1, stronger effect = lower value 1.01 | locus YHR142W, strain chs7, stronger effect = lower value 1.03 | locus YHR200W, strain rpn10, stronger effect = lower value 1.02 | locus YIL066C, strain RNR3, stronger effect = lower value 1.04 | locus YIL073C, strain SPO22, stronger effect = lower value 1.09 | locus YIL125W, strain kgd1, stronger effect = lower value 1.01 | locus YIR030C, strain dcg1, stronger effect = lower value 1.03 | locus YJL092W, strain hpr5, stronger effect = lower value 1.01 | locus YJL095W, strain BCK1 (second series), stronger effect = lower value 1.03 | locus YJL095W, strain BCK1, stronger effect = lower value 1 and 1.08 | locus YJL115W, strain asf1, stronger effect = lower value 1.01 | locus YJL129C, strain trk1, stronger effect = lower value 1.03 | locus YJL134W, strain LCB3, stronger effect = lower value 1 | locus YJL154C, strain vps35, stronger effect = lower value 1.01 | locus YJL164C, strain tpk1, stronger effect = lower value 1.02 | locus YJL166W, strain qcr8, stronger effect = lower value 1 | locus YJL168C, strain set2, stronger effect = lower value 1.02 | locus YJL187C, strain SWE1 (second series), stronger effect = lower value 1.02 | locus YJR043C, strain POL32, stronger effect = lower value 0.998 | locus YJR066W, strain TOR1, stronger effect = lower value 0.992
